Experimental data as given in PubChem BioAssay (EPA / NIEHS).
The source made the active and inactive calls. Rule for the calls: active = hit-call score of the fitted dose curve at least 0.9, where 1 is the maximum; inactive = score below 0.9.

How the values were obtained:
[1] = read-out: TIMP metallopeptidase inhibitor 1 (TIMP1), TIMP1 (gene 7076); test: BSK_hDFCGF_TIMP1: BioMAP Diversity Plus: hDFCGF Assay for TIMP metallopeptidase inhibitor 1 (TIMP1) Biomarker Activity (AID 2283062); settings: primary human foreskin fibroblasts; actives raise or lower the signal
How it was run: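 Human foreskin fibroblast primary cultures dosed for 24 h; secreted/surface TIMP-1 quantified by ELISA. Bidirectional curve fitting against DMSO baseline; cytotoxicity tracked in parallel cultures by SRB total-protein staining.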

[2] = read-out: Matrix Metallopeptidase 1 (MMP1), MMP1 (gene 4312); test: BSK_hDFCGF_MMP1: BioMAP Diversity Plus: hDFCGF Assay for Matrix Metallopeptidase 1 (MMP1) Biomarker Activity (AID 2283064); settings: primary human foreskin fibroblasts; actives raise or lower the signal
How it was run: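 ELISA read-out of MMP1 from human foreskin fibroblasts (primary skin cells), 24 h post-dose. Gain or loss of signal was fitted bidirectionally versus DMSO negative control; cytotoxicity was checked by SRB in parallel cultures.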

[3] = read-out: Vascular cell adhesion molecule 1 (VCAM1), VCAM1 (gene 7412); test: BSK_hDFCGF_VCAM1: BioMAP Diversity Plus: hDFCGF Assay for Vascular cell adhesion molecule 1 (VCAM1) Biomarker Activity (AID 2283065); settings: primary human foreskin fibroblasts; actives raise or lower the signal;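 for AC50: VCAM-1 protein level quantified by ELISA after 24 h chemical exposure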
How it was run: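 Human foreskin fibroblast primary cells dosed with chemical, VCAM-1 measured by ELISA at 24 h. Bidirectional curve fitting relative to DMSO as negative control/baseline.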

[4] = read-out: Plasminogen activator inhibitor-1 (PAI1), SERPINE1 (gene 5054); test: BSK_hDFCGF_PAI1: BioMAP Diversity Plus: hDFCGF Assay for Plasminogen activator inhibitor-1 (PAI1) Biomarker Activity (AID 2283066); settings: primary human foreskin fibroblasts; actives raise or lower the signal
How it was run: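 PAI-1 levels in human dermal foreskin fibroblasts were quantified by ELISA 24 h after dosing, with gain or loss analysed against DMSO. Overt cytotoxicity was checked by sulforhodamine B total-protein staining in parallel cultures.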

[5] = read-out: Intercellular Adhesion Molecule 1 (ICAM1), ICAM1 (gene 3383); test: BSK_KF3CT_ICAM1: BioMAP Diversity Plus: KF3CT Assay for Intercellular Adhesion Molecule 1 (ICAM1) Biomarker Activity (AID 2283067); settings: primary human keratinocytes with fibroblasts; actives raise or lower the signal
How it was run: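 Human keratinocyte–foreskin fibroblast co-culture was treated for 24 h. Cell-surface ICAM-1 was quantified by ELISA, fitted bidirectionally relative to DMSO. Cytotoxicity was checked in parallel cultures by SRB total-protein staining.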

[6] = read-out: Interferon-gamma inducible Protein 10 (IP10), CXCL10 (gene 3627); test: BSK_KF3CT_IP10: BioMAP Diversity Plus: KF3CT Assay for Interferon-gamma inducible Protein 10 (IP10) Biomarker Activity (AID 2283068); settings: primary human keratinocytes with fibroblasts; actives raise or lower the signal
How it was run: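 ELISA read-out of IP-10 after 24 h chemical dosing of human skin primary co-culture (keratinocytes, foreskin fibroblasts). Gain or loss of signal relative to DMSO, bidirectional curve fit.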

[7] = BSK_KF3CT_SRB: Viability Assessment in the BioMAP Diversity Plus: KF3CT Assay (AID 2283069); settings: primary human keratinocytes with fibroblasts
How it was run: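 SRB read-out at 560 nm (0.1% stain, TCA-fixed cells) gauges overt cytotoxicity in a human skin keratinocyte–fibroblast co-culture 24 h post-dosing. Signal change was fitted bidirectionally relative to DMSO control.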

[8] = read-out: Interleukin-1 alpha (IL1a), IL1A (gene 3552); test: BSK_KF3CT_IL1a: BioMAP Diversity Plus: KF3CT Assay for Interleukin-1 alpha (IL1a) Biomarker Activity (AID 2283070); settings: primary human keratinocytes with fibroblasts; actives raise or lower the signal
How it was run: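 Primary skin co-culture (keratinocytes, foreskin fibroblasts), 24 h exposure; ELISA for IL-1a; bidirectional curve fit vs DMSO.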

[9] = read-out: TIMP metallopeptidase inhibitor 2 (TIMP2), TIMP2 (gene 7077); test: BSK_KF3CT_TIMP2: BioMAP Diversity Plus: KF3CT Assay for TIMP metallopeptidase inhibitor 2 (TIMP2) Biomarker Activity (AID 2283071); settings: primary human keratinocytes with fibroblasts; actives raise or lower the signal
How it was run: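 TIMP-2 measured by ELISA at 24 h in human keratinocyte/fibroblast primary co-cultures exposed to chemicals. Both increases and decreases were fitted against DMSO. Parallel cultures were stained with SRB for total protein as an overt-cytotoxicity check.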

[10] = read-out: Transforming growth factor beta 1 (TGFb1), TGFB1 (gene 7040); test: BSK_KF3CT_TGFb1: BioMAP Diversity Plus: KF3CT Assay for Transforming growth factor beta 1 (TGFb1) Biomarker Activity (AID 2283072); settings: primary human keratinocytes with fibroblasts; actives raise or lower the signal
How it was run: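 ELISA quantifies TGF-b1 at 24 h post-dose in a primary human skin co-culture of keratinocytes and fibroblasts, with gain or loss judged against DMSO. Parallel SRB total-protein staining flags overt cytotoxicity.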

[11] = read-out: C-C motif chemokine 2 (Homo sapiens) (UniProt P13500); test: BSK_KF3CT_MCP1: BioMAP Diversity Plus: KF3CT Assay for Monocyte Chemoattractant Protein 1 (MCP1/CCL2) Biomarker Activity (AID 2283073); settings: primary human keratinocytes with fibroblasts; actives raise or lower the signal
How it was run: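 Human keratinocyte–foreskin fibroblast co-culture; MCP-1 measured by ELISA 24 h after dosing. Bidirectional fit vs DMSO; cytotoxicity tracked by SRB total protein in parallel cultures.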

[12] = read-out: Matrix Metallopeptidase 9 (MMP9), MMP9 (gene 4318); test: BSK_KF3CT_MMP9: BioMAP Diversity Plus: KF3CT Assay for Matrix Metallopeptidase 9 (MMP9) Biomarker Activity (AID 2283074); settings: primary human keratinocytes with fibroblasts; actives raise or lower the signal;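 for AC50: MMP9 protein level quantified by ELISA in the co-culture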
How it was run: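 ELISA read-out of MMP-9 at 24 h post-dosing in a co-culture of human skin keratinocytes and foreskin fibroblasts. Gain or loss of signal was fitted in both directions against DMSO.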

[13] = read-out: urokinase plasminogen activator (uPA), PLAU (gene 5328); test: BSK_KF3CT_uPA: BioMAP Diversity Plus: KF3CT Assay for urokinase plasminogen activator (uPA) Biomarker Activity (AID 2283075); settings: primary human keratinocytes with fibroblasts; actives raise or lower the signal
How it was run: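 Skin co-culture (keratinocytes + foreskin fibroblasts), human primary; 24 h post-dose; uPA by ELISA; gain/loss fit vs DMSO baseline.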

[14] = read-out: CD40, CD40 (gene 958); test: BSK_LPS_CD40: BioMAP Diversity Plus: LPS Assay for CD40 Biomarker Activity (AID 2283076); settings: primary human HUVEC with PBMC; actives raise or lower the signal
How it was run: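 HUVEC plus PBMC co-culture stimulated with LPS; CD40 quantified by ELISA 24 h after compound dosing. Fitting was bidirectional relative to DMSO. SRB staining of parallel cultures flagged overt cytotoxicity.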

[15] = read-out: E-selectin (Homo sapiens) (UniProt P16581); test: BSK_LPS_Eselectin: BioMAP Diversity Plus: LPS Assay for Eselectin Biomarker Activity (AID 2283077); settings: primary human HUVEC with PBMC; actives raise or lower the signal
How it was run: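 Human umbilical vein endothelial cells co-cultured with PBMC under LPS stimulation; cell-surface E-selectin measured by ELISA 24 h after dosing. Change in either direction versus DMSO, with SRB total-protein staining in parallel cultures for cytotoxicity.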

[16] = read-out: Interleukin-8 (IL8), CXCL8 (gene 3576); test: BSK_LPS_IL8: BioMAP Diversity Plus: LPS Assay for Interleukin-8 (IL8) Biomarker Activity (AID 2283078); settings: primary human HUVEC with PBMC; actives raise or lower the signal
How it was run: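 Human umbilical vein endothelial cells co-cultured with PBMC, LPS-stimulated, exposed to compound for 24 h. IL-8 quantified by ELISA; fitted in both directions against DMSO, with SRB total-protein staining of parallel cultures for cytotoxicity.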

[17] = BSK_LPS_SRB: Viability Assessment in the BioMAP Diversity Plus: LPS Assay (AID 2283079); settings: primary human HUVEC with PBMC;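 note: total protein by sulforhodamine B absorbance as a cytotoxicity measure; measured one day after compound addition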
How it was run: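 Co-culture of human umbilical vein endothelial cells and PBMC, read 24 h after dosing. Total protein by 0.1% SRB staining after 10% TCA fixation, absorbance at 560 nm; bidirectional fit against DMSO.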

[18] = read-out: Interleukin-1 alpha (IL1a), IL1A (gene 3552); test: BSK_LPS_IL1a: BioMAP Diversity Plus: LPS Assay for Interleukin-1 alpha (IL1a) Biomarker Activity (AID 2283080); settings: primary human HUVEC with PBMC; actives raise or lower the signal
How it was run: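 Human umbilical vein endothelial cells co-cultured with PBMC and stimulated with LPS; IL-1a measured by ELISA 24 h after dosing. Bidirectional fitting against DMSO; cytotoxicity checked by SRB staining in parallel cultures.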

[19] = read-out: Monocyte Chemoattractant Protein-1 (MCP1), CCL2 (gene 6347); test: BSK_LPS_MCP1: BioMAP Diversity Plus: LPS Assay for Monocyte Chemoattractant Protein-1 (MCP1) Biomarker Activity (AID 2283081); settings: primary human HUVEC with PBMC; actives raise or lower the signal
How it was run: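 Human umbilical vein endothelial cells co-cultured with PBMC, LPS-stimulated; secreted MCP-1 measured by ELISA 24 h after compound addition. Bidirectional curve fitting against DMSO baseline; SRB total-protein staining in parallel cultures for cytotoxicity.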

[20] = read-out: Monokine induced gamma interferon (MIG), CXCL9 (gene 4283); test: BSK_hDFCGF_MIG: BioMAP Diversity Plus: hDFCGF Assay for Monokine induced gamma interferon (MIG) Biomarker Activity (AID 2283063); settings: primary human foreskin fibroblasts; actives raise or lower the signal
How it was run: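 MIG/CXCL9 measured by ELISA 24 h after dosing primary human skin fibroblasts. Activity fitted in both directions against DMSO controls. Cytotoxicity was checked in parallel cultures by SRB staining read at 560 nm.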

Measured: AC50

Sequence of E-selectin (Homo sapiens) (P16581 whole entry, looked up): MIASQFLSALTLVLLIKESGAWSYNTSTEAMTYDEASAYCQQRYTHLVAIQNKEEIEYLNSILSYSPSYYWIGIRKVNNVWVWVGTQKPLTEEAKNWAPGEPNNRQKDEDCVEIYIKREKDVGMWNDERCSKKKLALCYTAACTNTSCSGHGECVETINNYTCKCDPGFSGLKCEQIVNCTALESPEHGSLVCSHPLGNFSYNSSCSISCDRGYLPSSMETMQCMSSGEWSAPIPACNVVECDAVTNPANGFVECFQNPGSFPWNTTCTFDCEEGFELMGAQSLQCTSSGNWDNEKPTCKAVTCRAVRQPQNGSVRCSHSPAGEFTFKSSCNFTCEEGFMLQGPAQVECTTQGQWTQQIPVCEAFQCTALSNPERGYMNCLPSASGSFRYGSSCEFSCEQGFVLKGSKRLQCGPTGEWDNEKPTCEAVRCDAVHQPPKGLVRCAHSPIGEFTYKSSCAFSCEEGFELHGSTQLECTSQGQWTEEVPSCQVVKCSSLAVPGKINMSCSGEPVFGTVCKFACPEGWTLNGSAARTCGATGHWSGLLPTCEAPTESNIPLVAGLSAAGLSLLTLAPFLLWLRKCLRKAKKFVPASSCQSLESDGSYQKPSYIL

CC(C)(C)c1cc(O)c(C(C)(C)C)cc1O
active: [3] 20 µM | [15] 7.72 µM | [16] 1.39 µM
not listed: [20]
inactive: all other assays above

FC(F)(F)C(F)(F)C(F)(F)C(F)(F)C(F)(F)C(F)(F)CCI
inactive: all assays above

CC(=O)OC/C=C(\C)CCC=C(C)C
inactive: all assays above

CC1=C(/C=C/C(C)=C/C=C/C(C)=C/CO)C(C)(C)CCC1
active: [3] 20.9 µM | [4] 20.9 µM | [6] 31.4 µM | [12] 32.3 µM | [15] 4.25 µM
not listed: [20]
inactive: all other assays above

Nc1ccc2c(c1)C(=O)c1ccccc1C2=O
not listed: [12]
inactive: all other assays above

Clc1cc(Cl)c(Cl)cc1Cl
inactive: all assays above

O=C(OCCCCCOC(=O)c1ccccc1)c1ccccc1
not listed: [20]
inactive: all other assays above
